MEKK2wt PB1 HTS = raises or lowers MEK5 binding to wildtype human MEKK2 PB1 domain; bead flow cytometry, Alexa488-MEK5 binding to MEKK2 WT; actives lie on both sides; actives 1.1% (n = 290,000); Q9Y2U5; binding response (% of control), % at 10 µM; in the data active = binding response below about 67% or above about 130%
MEKK3 PB1 HTS = modulators (inhibitors or enhancers) of MEK5 binding to human MEKK3 PB1 domain; actives 1.4% (n = 290,000); bead-based flow cytometry, Alexa488-MEK5 binding to MEKK3; actives lie on both sides; 0 = blocked by unlabeled MEK5, 100 = vehicle; binding response (% of control), % at 10 µM; AID 1529; Q99759;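 active = binding response more than 3 SD above or below the average of its plate-row segment, actives on both sides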;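 also: Alexa488 bead fluorescence after subtracting the streptavidin-only scavenger bead signal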
GRK2 aptamer HTS = inhibitors of human GRK2 displacing RNA aptamer. P25098. actives 0.59% (n = 330,000). bead flow cytometry, FAM-aptamer displacement from GRK2. inhibition of aptamer binding, % at 10 µM;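 active = inhibition of aptamer binding above 40%, roughly 3 SD of noise, on plates passing a quality check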;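 also: median bead fluorescence of bound FAM aptamer so fluorescent compounds give negative values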
Target sequence (P25098 whole entry, looked up): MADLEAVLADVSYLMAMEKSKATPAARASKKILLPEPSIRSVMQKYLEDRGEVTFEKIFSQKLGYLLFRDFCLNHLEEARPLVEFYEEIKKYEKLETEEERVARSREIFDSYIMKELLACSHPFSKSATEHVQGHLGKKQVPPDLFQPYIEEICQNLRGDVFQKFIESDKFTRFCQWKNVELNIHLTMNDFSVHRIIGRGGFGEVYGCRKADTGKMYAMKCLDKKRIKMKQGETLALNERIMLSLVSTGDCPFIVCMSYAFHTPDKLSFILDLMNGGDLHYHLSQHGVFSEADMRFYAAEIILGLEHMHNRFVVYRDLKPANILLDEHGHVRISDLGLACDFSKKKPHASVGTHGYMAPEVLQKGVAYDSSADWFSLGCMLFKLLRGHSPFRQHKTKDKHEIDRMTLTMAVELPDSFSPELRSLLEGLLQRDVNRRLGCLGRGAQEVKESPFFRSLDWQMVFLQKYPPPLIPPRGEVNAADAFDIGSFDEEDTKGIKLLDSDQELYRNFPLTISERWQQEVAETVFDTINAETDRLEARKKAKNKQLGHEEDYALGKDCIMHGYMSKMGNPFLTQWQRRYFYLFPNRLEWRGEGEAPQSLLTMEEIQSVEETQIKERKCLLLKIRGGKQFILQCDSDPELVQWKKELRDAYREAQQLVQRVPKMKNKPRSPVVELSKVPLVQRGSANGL
MEKK2 mut-MEK5 = signal of MEK5 binding to mutant human MEKK2 PB1 domain; percent response, % at 10 µM; actives 0.35% (n = 290,000); AID 1530; bead flow cytometry, Alexa488-MEK5 binding to MEKK2 mutant; in the data active = percent response above about 24%, passing the limit was not always enough
MEKK2wt confirm = raises or lowers MEK5 binding to wildtype human MEKK2, retest | shares compounds with MEKK3 PB1 HTS | bead flow cytometry, Alexa488-MEK5 binding to MEKK2 WT; actives lie on both sides | binding response (% of control), % at 10 µM | actives 2.4% (n = 5,900) | AID 1892; in the data active = binding response below about 16% or above about 210%; inactive = in between
MEKK2mut confirm = signal of MEK5 binding to mutant human MEKK2, retest; shares compounds with MEKK3 PB1 HTS; bead flow cytometry, Alexa488-MEK5 binding to MEKK2 mutant; AID 1893; actives 2% (n = 5,900); percent response, % at 10 µM; in the data active = percent response mostly above about 71%, no sharp cut-off; inactive = mostly below about 38%;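 also: higher means compound restores mutant binding toward wildtype level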
MEKK3 confirm = MEKK3-MEK5 PB1 inhibition, single concentration confirmation; bead flow cytometry, Alexa488-MEK5 binding to MEKK3; hits give low values; binding response (% of control), % at 10 µM; shares compounds with MEKK3 PB1 HTS; actives 1.8% (n = 5,900);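 active = binding response below 72% of control, or above a set upper limit, though filed actives all read lower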;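 also: lower values mean stronger disruption of MEK5 binding to MEKK3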
A number is an active result; i = inactive; nt = no result shown; [ ] = another dose, or the depositor's remark. This is a sample that favours compounds with a hit; in the whole collection about 2.5% have one here.

SMILES	MEKK2wt PB1 HTS	MEKK3 PB1 HTS	GRK2 aptamer HTS	MEKK2 mut-MEK5	MEKK2wt confirm	MEKK2mut confirm	MEKK3 confirm
CCOC(=O)CSc1c(-c2ccc(Cl)cc2)[nH]c2ccccc12	i	155.0	i	i	i	i	i
CN(C)c1ccc(O)c2c1CC1CC3C(N(C)C)C(=O)C(C(N)=O)=C(O)[C@@]3(O)C(=O)C1=C2O (stereo partly drawn)	i	i	i	i	nt	nt	nt
CC1Cc2ccccc2N1S(=O)(=O)c1cccc(C(=O)NCCCO)c1 (stereo not drawn)	i	i	i	i	nt	nt	nt
O=C1NC(=O)C2C3c4ccccc4C(c4ccccc43)C12 (stereo not drawn)	i	70.0[inhibitor]	i	i	i	i	i
CCOc1ccc(NC(=S)NC(=O)Cc2ccccc2)cc1	i	i	i	i	nt	nt	nt
CCN(CC)S(=O)(=O)c1ccc(OCC(=O)NCc2ccccc2)cc1	38[inhibitor]	27[inhibitor]	i	i	i	i	i
Cc1ccc(CNC(=O)CSc2c3c(nc4ccc(Cl)cc24)CCCC3)o1	i	i	i	i	nt	nt	nt
NC(=O)CCN1CCN(C(=O)c2ccc3nc(Cc4cccc(Cl)c4)oc3c2)CC1	i	i	i	i	nt	nt	nt
O=C(NCCCCCCNC(=O)c1ccncc1)c1ccncc1	i	i	i	i	nt	nt	nt
COC(=O)/C=C1/S/C(=N/NC(=O)c2ccccc2C)NC1=O	i	i	i	i	nt	nt	nt
O=C1NC2(C=Cc3c(ccc4ccccc34)O2)Oc2ccccc21 (stereo not drawn)	2.0[inhibitor]	2.0[inhibitor]	i	i	i	i	i
COc1cccc(C(=O)NCc2ccc3[nH]c(C)cc3c2)c1	-6.0	61.0[inhibitor]	i	i	i	i	i
CCOc1ccc(NC(=O)c2ccc(NC(=O)c3ccc(NC(N)=O)cc3)cc2)cc1	nt	nt	i	nt	nt	nt	nt
CC(C)(C)c1cnnn1-c1ccc(NC(=O)c2ccc(Br)o2)cc1	0.0[inhibitor]	1.0[inhibitor]	i	i	i	i	i
COc1ccc(Cl)cc1-c1nc(-c2ccncc2)no1	i	i	i	i	nt	nt	nt
CN(C)CCNC(=O)C(=O)c1c(-c2ccccc2)cc2ccccn12	i	i	i	i	nt	nt	nt
CSc1cccc(NC(=S)N2CCC(N(C)C(C)C)CC2)c1	i	50.0[inhibitor]	i	i	i	i	i
CC(O)Cn1c(=O)c2c(nc(Br)n2Cc2ccccc2)n(C)c1=O (stereo not drawn)	i	i	i	i	nt	nt	nt
Nc1ccc2nc(CCCCCCCCc3nc4ccc(N)cc4[nH]3)[nH]c2c1	140	i	i	i	i	i	i
COc1ccc(C2c3c(ncn(Cc4ccco4)c3=N)Oc3ccc4ccccc4c32)cc1 (stereo not drawn)	185.0	i	i	56.0	i	i	i
COc1cccc(OC)c1C(=O)NC(=S)Nc1ccc2c(c1)OCCO2	i	141	i	i	i	i	i
O=C(/C=C/c1ccc(F)cc1)NC(=S)Nc1ccccc1	i	i	i	i	nt	nt	nt
CN(C)CCCNc1ccc(-c2cc(Nc3cccc(Cl)c3)ncn2)cn1	159	i	i	i	i	i	i
COc1ccccc1Nc1nc(N)nc(CN2CCN(Cc3ccccc3)CC2)n1	i	i	i	i	nt	nt	nt
COc1cccc(/C(C)=N/NC(=O)c2cc(-c3cccnc3)nc3ccccc23)c1	i	129	i	i	i	i	i
SMILES	MEKK2wt PB1 HTS	MEKK3 PB1 HTS	GRK2 aptamer HTS	MEKK2 mut-MEK5	MEKK2wt confirm	MEKK2mut confirm	MEKK3 confirm
O=C1NC(=O)C2C1C(c1ccccc1)N1C3C(=O)NC(=O)C3C(c3ccccc3)N21 (stereo not drawn)	i	i	i	i	nt	nt	nt
COc1cc(S(=O)(=O)n2nc(C)cc2C)c(OC)cc1Cl	-2.0[inhibitor]	2.0[inhibitor]	i	i	i	i	i
O=C(Cc1sc(Nc2ccccc2)nc1-c1ccccc1)NCc1ccccc1	i	i	i	i	nt	nt	nt
CC(/C=C/c1ccco1)=N\NC(=O)C(O)c1ccccc1 (stereo not drawn)	i	133.0	i	i	i	i	i
O=C(NNc1c(Cl)cncc1Cl)c1sccc1Cl	i	132	i	i	i	i	i
COc1cccc(NC(=O)NCCC2=CCCCC2)c1	i	i	i	i	nt	nt	nt
CCNc1nc(NCC)n2c(SCC(=O)Nc3ccccc3F)nnc2n1	nt	nt	i	nt	nt	nt	nt
C/C(=N\NC(=O)c1cc(-c2cccnc2)nc2ccccc12)c1ccccc1O	i	i	i	i	nt	nt	nt
CCOC(=O)c1c(S(=O)(=O)N2CCCC(C)C2)c(C)n(C)c1C (stereo not drawn)	i	i	i	i	nt	nt	nt
Cc1ccc(N2CC(C(=O)Nc3ccc(S(=O)(=O)N4CCCC4)cc3)CC2=O)cc1 (stereo not drawn)	45.0[inhibitor]	60.0[inhibitor]	i	i	i	i	i
Cc1cccc(CN2CCC(n3nccc3NC(=O)CCCc3ccccc3)CC2)n1	i	i	i	i	nt	nt	nt
O=C1CC(c2ccsc2)Sc2ccccc2N1 (stereo not drawn)	i	i	i	i	nt	nt	nt
CCOCCCNC(=O)C1CCN(S(=O)(=O)N2CC(C)CC(C)C2)CC1 (stereo not drawn)	i	i	i	i	nt	nt	nt
COc1ccccc1N1CCN(C(=O)CSc2ncnc3scc(-c4ccccc4)c23)CC1	i	148	i	i	i	i	i
NC(=O)C1CCN(C(=O)c2cc(S(=O)(=O)N3CCOCC3)ccc2Cl)CC1	i	i	i	i	nt	nt	nt
CCNC(=O)c1ccc2c(c1)S(=O)(=O)c1ccccc1C2=O	i	i	i	i	nt	nt	nt
CC(C)(C)c1ccc(/C=C/C(=O)N2CCOCC2)cc1	i	134.0	i	i	i	i	i
Cc1cccc(CSc2nnc(CCCCCNC(=O)OC(C)(C)C)o2)c1	i	138.0	i	i	i	i	i
O=C(Nc1ccncc1)C1COc2ccccc2O1 (stereo not drawn)	i	i	i	i	nt	nt	nt
COc1ccc(Cn2c(SCc3ccc(C)cc3)nc3cc(OC)c(OC)cc3c2=N)cc1Cl	212	i	i	71	208	80	i
CCOC(=O)c1sc(SC)c2c1CCC/C2=N/OC	i	131.0	i	i	i	i	i
Cc1ccc(/C=N/n2nnnc2N)cc1[N+](=O)[O-]	i	128	i	i	i	i	i
N=C1CCCN1CC(=O)c1cccs1	i	i	i	i	nt	nt	nt
COc1ccc(NC(=S)N(Cc2ccc(Cl)cc2)Cc2ccc(C(=O)O)cc2)cc1Cl	i	i	i	i	nt	nt	nt
CC(C)NC(=O)C1CCN(C(=O)N(C)C)CC1	-3.0[inhibitor]	1.0[inhibitor]	i	i	i	i	i
CCNc1nc(NCC)n2c(SCC(=O)Nc3ccc(F)cc3[N+](=O)[O-])nnc2n1	i	i	i	i	nt	nt	nt

Screening data: PubChem BioAssay, NMMLSC
